From PubChem BioAssay (NCATS) come the findings set out here.

Each structure is given as a SMILES string. Inconclusive results are not listed. The source made the active and inactive calls. Calls come from the whole dose curve; as a rule, active = well fitted curve in the direction sought with a large enough effect; inconclusive = small, poorly fitted or top-dose-only effect, or another doubt; inactive = no such curve, though single readings can be large; an effect the other way counts as inactive or inconclusive.

Experiment [1] relates to Zika virus NS2B-NS3 protease. In words: Primary screen GU AMC qHTS for Zika virus inhibitors (AID 1347154). Note: nearly all actives have a fitted effect of over 70% in size. Note: potency is the fitted concentration of half-maximal effect. Summed up: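 Unlinked Zika NS2B hydrophilic domain–NS3 protease complex at 25 nM in 10 mM Tris-HCl pH 8.0, 0.01% Tween 20, with an AMC peptide substrate. Fluorescence change (340/450 nm) over 15 min at room temperature, normalized to controls, fitted to 4-parameter Hill.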
Background: Quantitative high-throughput screening tests each substance at several concentrations.

Experiment [2] can be described thus: qHTS to identify inhibitors of the type 1 interferon - major histocompatibility complex class I in skeletal muscle: primary screen against the NCATS Mechanism Interrogation Plate v5.0 (MIPE) Libary (AID 1347411). Note: nearly all actives have a fitted effect of over 65% in size. Note: potency is the fitted concentration of half-maximal effect. A digest of the protocol:
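Immortalized human C25cl48 myoblasts with HiBit knocked into endogenous HLA-B*08:01 were stimulated with 4.0 ng/ml IFN-beta and exposed to compounds (11-point 1:3 titration, top 46 uM final) for 24 hrs at 37 C; HiBiT lytic luminescence measured.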

Experiment [3] deals with Lysine-specific demethylase 5B (Homo sapiens) (UniProt Q9UGL1). The experiment in a line: Optimization screen for KDM5B Histone Demethylases FDH coupled qHTS against the LOPAC library (AID 1347166). A digest of the protocol: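 KDM5BDeltaAP (200nM final) preincubated 10 min with compound, then 12.5uM H3K4Me3, 25uM a-ketoglutarate, ascorbate, Fe(II), NAD+ and FDH added; 50mM HEPES pH 7.5, 0.01% Tween-20. NADH fluorescence (340/450 nm) change over 30 min, room temperature.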
Chain of Lysine-specific demethylase 5B (Homo sapiens) (Q9UGL1 whole entry, looked up): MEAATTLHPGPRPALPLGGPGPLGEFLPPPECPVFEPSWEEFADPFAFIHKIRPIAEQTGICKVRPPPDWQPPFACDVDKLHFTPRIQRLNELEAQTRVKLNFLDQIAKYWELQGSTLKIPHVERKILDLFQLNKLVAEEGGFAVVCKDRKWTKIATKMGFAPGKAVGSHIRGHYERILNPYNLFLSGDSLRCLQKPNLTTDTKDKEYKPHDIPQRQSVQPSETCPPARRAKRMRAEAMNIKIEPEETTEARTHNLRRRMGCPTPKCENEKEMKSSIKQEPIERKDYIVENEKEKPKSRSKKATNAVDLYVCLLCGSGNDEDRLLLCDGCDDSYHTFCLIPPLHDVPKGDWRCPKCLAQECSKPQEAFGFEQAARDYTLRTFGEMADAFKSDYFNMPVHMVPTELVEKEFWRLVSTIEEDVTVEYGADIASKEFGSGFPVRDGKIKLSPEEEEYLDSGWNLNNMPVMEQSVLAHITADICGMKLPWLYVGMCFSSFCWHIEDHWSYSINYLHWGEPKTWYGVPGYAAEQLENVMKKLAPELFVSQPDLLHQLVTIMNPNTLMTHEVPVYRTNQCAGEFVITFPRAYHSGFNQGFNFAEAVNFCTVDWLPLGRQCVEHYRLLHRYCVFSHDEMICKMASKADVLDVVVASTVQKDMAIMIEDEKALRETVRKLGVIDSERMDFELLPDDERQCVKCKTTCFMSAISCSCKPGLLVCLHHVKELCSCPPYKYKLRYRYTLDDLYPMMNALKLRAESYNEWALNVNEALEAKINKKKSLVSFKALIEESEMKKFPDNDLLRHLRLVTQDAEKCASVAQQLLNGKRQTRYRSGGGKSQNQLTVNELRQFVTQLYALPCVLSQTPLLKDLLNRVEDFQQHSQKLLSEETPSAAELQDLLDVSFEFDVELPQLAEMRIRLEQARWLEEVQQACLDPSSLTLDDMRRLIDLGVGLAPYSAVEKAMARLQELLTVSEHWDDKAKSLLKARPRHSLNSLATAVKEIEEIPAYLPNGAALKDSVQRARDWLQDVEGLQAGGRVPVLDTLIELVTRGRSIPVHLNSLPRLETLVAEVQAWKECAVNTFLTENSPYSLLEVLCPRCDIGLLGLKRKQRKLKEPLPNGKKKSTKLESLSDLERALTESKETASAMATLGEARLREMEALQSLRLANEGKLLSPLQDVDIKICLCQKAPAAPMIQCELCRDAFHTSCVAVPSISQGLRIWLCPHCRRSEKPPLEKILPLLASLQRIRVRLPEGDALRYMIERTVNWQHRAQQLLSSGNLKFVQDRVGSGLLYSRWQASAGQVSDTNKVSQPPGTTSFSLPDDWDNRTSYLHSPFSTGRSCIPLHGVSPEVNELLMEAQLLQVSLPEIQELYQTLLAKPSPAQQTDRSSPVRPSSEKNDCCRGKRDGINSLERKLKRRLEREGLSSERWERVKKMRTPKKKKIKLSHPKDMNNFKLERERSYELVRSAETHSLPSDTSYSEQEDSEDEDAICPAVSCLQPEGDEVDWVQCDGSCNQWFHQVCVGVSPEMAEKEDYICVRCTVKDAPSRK

A short description of experiment [4]: qHTS to identify inhibitors of the type 1 interferon - major histocompatibility complex class I in skeletal muscle: primary screen against the NCATS LOPAC collection (AID 1347405).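 Note: lytic HiBiT luminescence reporting HLA-B protein level.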 A digest of the protocol:
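Immortalized human C25cl48 myoblasts with HiBiT knocked into endogenous HLA-B*08:01 were stimulated with 4.0 ng/ml IFN-beta and given compounds in a 7-point, 1:4.3 titration from 46 uM final; after 24 hrs, lytic HiBiT luminescence was read.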

Experiment [5] in a line: qHTS to identify inhibitors of the type 1 interferon - major histocompatibility complex class I in skeletal muscle: primary screen against the NCATS Pharmaceutical Collection (AID 1347407).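 Note: luminescence of HiBiT knocked into endogenous HLA-B as interferon-induced MHC class I level.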 A digest of the protocol:
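Compounds […] were added to CRISPR-engineered HLA-B-HiBiT C25cl48 human myoblasts with 4.0 ng/ml IFN-beta. After 24 hrs at 37 C, cells were lysed and HiBiT luminescence measured.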

A short description of experiment [6]: qHTS for inhibitors of adenylyl cyclases using a fission yeast platform: a pilot screen against the NCATS LOPAC library (AID 1347410). Summed up: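 GFP from fbp1-GFP reporter, read by Acumen laser cytometry, indicates AC inhibition in fission yeast expressing AC9, GNAS and PDE4D2. Cells grown 18 h in the dark at 30C with compounds, final up to 57 uM.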
The target in experiment [7] is Protein phosphatase 1D (Homo sapiens) (UniProt O15297). The experiment in a line: RapidFire Mass Spectrometry qHTS Assay for Modulators of WT P53-Induced Phosphatase 1 (WIP1) (AID 1347424).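 Note: amount of dephosphorylated VEPPL-S-QETFS peptide product formed by WIP1; series mostly up to about 63 µM.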 A digest of the protocol:
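10 nM WIP1 preincubated with compounds 1 hr at room temperature in pH 7.5 Tris buffer with 30 mM MgCl2, 1 mM TCEP; 2 uM VEPPL-pS-QETFS phosphopeptide for 5 min, formic acid quench; dephosphorylated product quantified by RapidFire MS against labelled standard.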

Experiment [8] can be described thus: Validation qHTS assay for inhibitors of Activation Induced Cytidine Deaminase (AID): UDG Counterscreen signal (AID 1347427). A digest of the protocol: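 Counterscreen read of UDG activity (2 U/mL, 4/3x) in the FRET deamination format with AID (1 uM, 4/3x), DJC20/DJC23 substrates (250 nM, 4x), 4 h at room temperature. NaOH stop, fluorescence at 560 ex/665 em.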

The target of experiment [9] is Protein phosphatase 1D (Homo sapiens) (UniProt O15297). The experiment in a line: Rhodamine-PBP qHTS Assay for Modulators of WT P53-Induced Phosphatase 1 (WIP1) (AID 1347425). Summed up:
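The read-out is the change in Rhodamine-PBP fluorescence (f1 - f0, ex 525/em 598 nm) as Pi is released, read each minute for 11 min. Final reaction: 5 nM WIP1, 10 uM phosphopeptide VEPPL-pS-QETFS, 10 uM Rh-PBP, 50 mM Tris-HCl pH 7.5, 30 mM MgCl2. Compound was preincubated with enzyme for 1 hour at room temperature.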

The test system of experiment [10] is Zika virus NS2B-NS3 protease (unlinked complex). In words: Primary screen GU Rhodamine qHTS for Zika virus inhibitors: Unlinked NS2B-NS3 protease assay (AID 1347159). Note: nearly all actives have a fitted effect of over 60% in size. A digest of the protocol: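 Percent inhibition derives from the 15-min fluorescence change (ex 480, em 540 nm), normalized to no-enzyme and no-inhibitor wells. Reactions contained 25 nM NS2B-NS3 complex and 1.5 microM substrate in 10 mM Tris-HCl pH 8.0.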

Experiment [11] has as its system Zika virus NS2B-NS3 protease (linked construct). The experiment in a line: Primary screen NINDS Rhodamine qHTS for Zika virus inhibitors (AID 1347160). Note: nearly all actives have a fitted effect of over 55% in size. Summed up: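 In 10 mM Tris-HCl pH 8.0 containing 0.01% Tween 20, linked NS2B-NS3 protease (25 nM final) is exposed to test compounds for 15 min. Cleavage of 1.5 microM Rhodamine110 substrate is tracked by fluorescence over 15 min.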

Chain of Protein phosphatase 1D (Homo sapiens) (O15297 whole entry, looked up): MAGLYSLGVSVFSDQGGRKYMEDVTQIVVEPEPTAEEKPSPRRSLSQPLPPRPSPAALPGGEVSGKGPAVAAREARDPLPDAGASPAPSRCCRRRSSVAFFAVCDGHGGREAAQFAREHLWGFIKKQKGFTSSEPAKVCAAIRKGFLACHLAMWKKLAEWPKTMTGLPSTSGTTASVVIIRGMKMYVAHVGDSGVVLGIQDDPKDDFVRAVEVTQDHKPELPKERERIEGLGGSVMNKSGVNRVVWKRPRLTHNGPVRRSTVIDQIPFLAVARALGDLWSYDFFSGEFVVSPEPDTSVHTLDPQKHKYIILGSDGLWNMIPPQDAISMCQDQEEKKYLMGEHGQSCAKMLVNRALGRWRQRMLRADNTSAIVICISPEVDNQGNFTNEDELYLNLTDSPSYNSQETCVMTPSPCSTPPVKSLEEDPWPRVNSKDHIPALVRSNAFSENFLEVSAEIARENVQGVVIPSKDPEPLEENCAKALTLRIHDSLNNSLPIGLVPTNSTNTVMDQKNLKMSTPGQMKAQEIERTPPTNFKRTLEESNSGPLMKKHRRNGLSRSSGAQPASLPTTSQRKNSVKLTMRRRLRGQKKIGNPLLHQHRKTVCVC

With `COc1ccc(-c2c(-c3ccc(O)cc3O)n[nH]c2C)cc1`, the Potency result in experiment [1] and in [2] was “inactive” each time.

Take `Cc1ccccc1C(OCCN(C)C)c1ccccc1` (stereo not given): the Potency result in experiment [1], in [4] and in [7] was “inactive” throughout. Further, the compound was classed as inactive in [3], in [5], in experiment [6] and in [8].

`Cc1cnc(NC(=O)C2=C(O)c3ccccc3S(=O)(=O)N2C)s1`: the Potency entry in [1] and in [7] was “inactive” each time. The compound was called inactive in experiment [3] and in experiment [6].

`Oc1ccc(C2CNCCc3c2cc(O)c(O)c3Cl)cc1` (stereo not given): in [1], the Potency was 12.6 µM (active). The Potency result in [4], in experiment [2] and in experiment [7] was “inactive” each time. The compound was called inactive in experiment [5], in experiment [6] and in experiment [8].

Consider `CCc1ccc(CCOc2ccc(CC3SC(=O)NC3=O)cc2)nc1` (stereo not given), for which the Potency entry in experiment [1], in [2] and in experiment [7] was “inactive” throughout. In experiment [5], the compound was classed as inactive.

On to `CCC(C)N(C)C(=O)c1cc2ccccc2c(-c2ccccc2Cl)n1` (stereo not given), for which the Potency result in [1], in [4] and in experiment [2] was “inactive” in each case. Also, the outcome in experiment [3], in [6] and in [8] was inactive.

As to `NNCCc1ccccc1`, the Potency result in [1], in [4], in experiment [2] and in experiment [7] was “inactive” throughout. Besides, the outcome in [5] and in [6] was inactive.

With `N#Cc1ccc(C(c2ccc(C#N)cc2)n2cncn2)cc1`, the Potency result in experiment [1] and in [2] was “inactive” each time.

Turning to `CC(c1cc2ccccc2s1)N(O)C(N)=O` (stereo not given), the Potency entry in [1] and in experiment [2] was “inactive” in each case.

Turning to `CCCCCCCc1ccc(CCc2cccc(O)c2C(=O)O)cc1`, in experiment [1], the Potency was 8.57 µM (active). For the same compound, the Potency entry in [2] was “inactive”.

On to `Cc1oncc1C(=O)Nc1ccc(C(F)(F)F)cc1`, for which the Potency result in experiment [1] and in experiment [7] was “inactive” each time. For the same compound, the result in [3], in experiment [6] and in [8] was inactive. Also, in experiment [2], the Potency is 18.6 µM (active).

Turning to `O=c1ncn2nc(Sc3ccc(F)cc3F)ccc2c1-c1c(Cl)cccc1Cl`, the Potency entry in experiment [1] and in experiment [2] was “inactive” each time.

In the case of `Cc1cccc(-c2[nH]c(C(C)(C)C)nc2-c2ccc3nccnc3c2)n1`, the Potency result in [1], in [4] and in [2] was “inactive” in each case. For the same compound, the call in experiment [3], in experiment [6] and in experiment [8] was inactive.

Take `Nc1nc2c(ncn2COCCO)c(=O)[nH]1`: the Potency entry in experiment [1] and in [7] was “inactive” each time. Moreover, the call in experiment [3] and in [6] was inactive.

Regarding `CC(C)C[C@H](NC(=O)[C@@H](O)[C@H](N)Cc1ccccc1)C(=O)O`, the Potency result in experiment [1], in experiment [4] and in experiment [2] was “inactive” each time. The result in experiment [3], in experiment [6] and in experiment [8] was inactive.

On to `O=C(O)CCc1ccc(NCc2cccc(Oc3ccccc3)c2)cc1`, for which the Potency result in experiment [1], in experiment [4] and in experiment [2] was “inactive” throughout. The result in [6] was inactive.

Regarding `CC(=O)Oc1ccccc1C(=O)O`, the Potency in [1] was 21.2 µM (active). Also, the Potency entry in experiment [4], in [2] and in experiment [7] was “inactive” each time. Besides, the result in experiment [5], in experiment [6], in [9] and in [8] was inactive.

Take `OC(CN1CCC(Cc2ccc(F)cc2)CC1)c1ccc(Cl)cc1` (stereo not given): the Potency result in experiment [1] and in experiment [7] was “inactive” in each case. Further, the outcome in [3], in experiment [5], in experiment [6] and in experiment [8] was inactive.

As for `Cc1c(CCOc2ccc(C(=O)O)cc2)c2cc(Cl)ccc2n1C(c1ccccc1)c1ccccc1`, the Potency result in experiment [1] and in [2] was “inactive” in each case.

Take `COc1cccc2cc(-c3nc(C4CCC(C(=O)O)CC4)n4ncnc(N)c34)[nH]c12` (stereo not given): the Potency result in [10] and in [11] was “inactive” each time.

Consider `Cc1cc(-c2ccc(CC(=O)Nc3ccc(-c4cccnc4)cc3)cc2)ccn1`, for which the Potency entry in [1] and in [2] was “inactive” each time.
